Measurements taken from the supplement of paper PMC10849652.
Targets with a hit are over-represented here; the source holds about 7,900 in all. About 0.6% of all pairs of compound and target were hits. Unmarked numbers belong to inactive results.

What was measured:
Assay in all cases: log2 fold change, soluble protein after heating vs DMSO (PISA); higher = thermal stabilisation; K562 cells, 10 uM, 30 min; active = over 0.2 and 3.5 SD of the protein, either way, in both replicates (recomputed)
saracatinib = compound: CN1CCN(CCOc2cc(OC3CCOCC3)c3c(Nc4c(Cl)ccc5c4OCO5)ncnc3c2)CC1 [saracatinib]
Summary of the method: (§1)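 Values are thermal stability changes relative to control samples and are taken from duplicates. They are stated as log2 fold changes. Before quantification by TMTpro 16plex LC-MS/MS with equalised channel sums, K562 cells at 2×10^6 cells/mL were treated with 10 μM compound for 30 min, heated in aliquots for 3 min across 48°C-58°C, pooled, extracted in PBS with 0.5% NP-40 at 4°C, and centrifuged at 21,000xg for 90 min to give the soluble supernatant.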

sotrastaurin = compound: CN1CCN(c2nc(C3=C(c4c[nH]c5ccccc45)C(=O)NC3=O)c3ccccc3n2)CC1 [sotrastaurin]
Summary of the method: as §1

alvocidib = compound: CN1CC[C@H](c2c(O)cc(O)c3c(=O)cc(-c4ccccc4Cl)oc23)[C@H](O)C1 [alvocidib]
Summary of the method: as §1

Tubastatin A = compound: CN1CCc2c(c3ccccc3n2Cc2ccc(C(=O)NO)cc2)C1 [Tubastatin A]
Summary of the method: as §1

[1] = compound: CNC(=O)C1=CC=CC=C1NC2=NC(=NC=C2Cl)NC3=C(C=C(C=C3)N4CCOCC4)OC
Summary of the method: as §1

defactinib = compound: CNC(=O)c1ccc(Nc2ncc(C(F)(F)F)c(NCc3nccnc3N(C)S(C)(=O)=O)n2)cc1 [defactinib]
Summary of the method: as §1

rucaparib = compound: CNCc1ccc(-c2[nH]c3cc(F)cc4c3c2CCNC4=O)cc1 [rucaparib]
Summary of the method: as §1

[2] = compound: CNc1nc(-c2ccc3c(N)n[nH]c3c2)cc(N2C[C@@H](C(=O)NC3CCCCC3)CC[C@H]2C)n1
Summary of the method: as §1

encorafenib = compound: COC(=O)N[C@@H](C)CNc1nccc(-c2cn(C(C)C)nc2-c2cc(Cl)cc(NS(C)(=O)=O)c2F)n1 [encorafenib]
Summary of the method: as §1

[3] = compound: COC(=O)[C@H](CCSC)NC(=O)C1=C(C=C(C=C1)NC[C@H](CS)N)C2=CC=CC=C2
Summary of the method: as §1

[4] = compound: COC1=CC=C(C=C1)CN2C=CC3=C2C=C(C=C3)C(=O)NO
Summary of the method: as §1

filanesib = compound: CON(C)C(=O)N1N=C(c2cc(F)ccc2F)S[C@@]1(CCCN)c1ccccc1 [filanesib]
Summary of the method: as §1

zotarolimus = compound: CO[C@H]1C[C@@H]2CC[C@@H](C)[C@@](O)(O2)C(=O)C(=O)N2CCCC[C@H]2C(=O)O[C@H]([C@H](C)C[C@@H]2CC[C@H](n3cnnn3)[C@H](OC)C2)CC(=O)[C@H](C)/C=C(\C)[C@@H](O)[C@@H](OC)C(=O)[C@H](C)C[C@H](C)/C=C/C=C/C=C/1C [zotarolimus]
Summary of the method: as §1

idasanutlin = compound: COc1cc(C(=O)O)ccc1NC(=O)[C@@H]1N[C@@H](CC(C)(C)C)[C@](C#N)(c2ccc(Cl)cc2F)[C@H]1c1cccc(Cl)c1F [idasanutlin]
Summary of the method: as §1

alisertib = compound: COc1cc(Nc2ncc3c(n2)-c2ccc(Cl)cc2C(c2c(F)cccc2OC)=NC3)ccc1C(=O)O [alisertib]
Summary of the method: as §1

[5] = compound: COc1cc2nc(-c3cc(F)ccc3O)nc(N[C@@H]3CNC[C@H]3C(C)(C)O)c2cc1OC
Summary of the method: as §1

gefitinib = compound: COc1cc2ncnc(Nc3ccc(F)c(Cl)c3)c2cc1OCCCN1CCOCC1 [gefitinib]
Summary of the method: as §1

[6] = compound: COc1cccc2cc(-c3nc([C@H]4CC[C@H](C(=O)O)CC4)n4ncnc(N)c34)[nH]c12
Summary of the method: as §1

lapatinib = compound: CS(=O)(=O)CCNCc1ccc(-c2ccc3ncnc(Nc4ccc(OCc5cccc(F)c5)c(Cl)c4)c3c2)o1 [lapatinib]
Summary of the method: as §1

pictilisib = compound: CS(=O)(=O)N1CCN(Cc2cc3nc(-c4cccc5[nH]ncc45)nc(N4CCOCC4)c3s2)CC1 [pictilisib]
Summary of the method: as §1

Sequence of UniProt O00244 (O00244 whole entry, looked up): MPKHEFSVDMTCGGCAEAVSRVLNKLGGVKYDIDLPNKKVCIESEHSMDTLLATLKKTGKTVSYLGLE
Sequence of UniProt Q9UEY8 (Q9UEY8 whole entry, looked up): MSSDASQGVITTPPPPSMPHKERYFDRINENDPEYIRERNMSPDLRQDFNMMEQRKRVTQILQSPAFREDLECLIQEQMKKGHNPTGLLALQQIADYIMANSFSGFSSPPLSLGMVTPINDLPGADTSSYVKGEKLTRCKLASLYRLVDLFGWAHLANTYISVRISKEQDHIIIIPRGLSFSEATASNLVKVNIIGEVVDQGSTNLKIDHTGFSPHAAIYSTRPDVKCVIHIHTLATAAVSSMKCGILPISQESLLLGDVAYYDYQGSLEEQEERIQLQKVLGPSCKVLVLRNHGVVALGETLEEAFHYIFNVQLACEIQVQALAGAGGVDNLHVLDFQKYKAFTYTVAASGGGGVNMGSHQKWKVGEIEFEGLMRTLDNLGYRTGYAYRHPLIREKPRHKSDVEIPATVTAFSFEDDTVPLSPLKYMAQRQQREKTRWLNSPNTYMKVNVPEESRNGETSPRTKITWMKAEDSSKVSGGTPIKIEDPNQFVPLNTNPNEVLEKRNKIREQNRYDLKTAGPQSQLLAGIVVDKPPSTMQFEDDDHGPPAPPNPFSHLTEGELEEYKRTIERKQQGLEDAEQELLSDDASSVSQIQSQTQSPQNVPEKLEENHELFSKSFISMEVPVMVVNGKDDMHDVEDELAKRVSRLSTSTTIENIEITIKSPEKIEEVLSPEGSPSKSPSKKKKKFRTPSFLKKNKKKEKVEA
Sequence of UniProt O43861 (O43861 whole entry, looked up): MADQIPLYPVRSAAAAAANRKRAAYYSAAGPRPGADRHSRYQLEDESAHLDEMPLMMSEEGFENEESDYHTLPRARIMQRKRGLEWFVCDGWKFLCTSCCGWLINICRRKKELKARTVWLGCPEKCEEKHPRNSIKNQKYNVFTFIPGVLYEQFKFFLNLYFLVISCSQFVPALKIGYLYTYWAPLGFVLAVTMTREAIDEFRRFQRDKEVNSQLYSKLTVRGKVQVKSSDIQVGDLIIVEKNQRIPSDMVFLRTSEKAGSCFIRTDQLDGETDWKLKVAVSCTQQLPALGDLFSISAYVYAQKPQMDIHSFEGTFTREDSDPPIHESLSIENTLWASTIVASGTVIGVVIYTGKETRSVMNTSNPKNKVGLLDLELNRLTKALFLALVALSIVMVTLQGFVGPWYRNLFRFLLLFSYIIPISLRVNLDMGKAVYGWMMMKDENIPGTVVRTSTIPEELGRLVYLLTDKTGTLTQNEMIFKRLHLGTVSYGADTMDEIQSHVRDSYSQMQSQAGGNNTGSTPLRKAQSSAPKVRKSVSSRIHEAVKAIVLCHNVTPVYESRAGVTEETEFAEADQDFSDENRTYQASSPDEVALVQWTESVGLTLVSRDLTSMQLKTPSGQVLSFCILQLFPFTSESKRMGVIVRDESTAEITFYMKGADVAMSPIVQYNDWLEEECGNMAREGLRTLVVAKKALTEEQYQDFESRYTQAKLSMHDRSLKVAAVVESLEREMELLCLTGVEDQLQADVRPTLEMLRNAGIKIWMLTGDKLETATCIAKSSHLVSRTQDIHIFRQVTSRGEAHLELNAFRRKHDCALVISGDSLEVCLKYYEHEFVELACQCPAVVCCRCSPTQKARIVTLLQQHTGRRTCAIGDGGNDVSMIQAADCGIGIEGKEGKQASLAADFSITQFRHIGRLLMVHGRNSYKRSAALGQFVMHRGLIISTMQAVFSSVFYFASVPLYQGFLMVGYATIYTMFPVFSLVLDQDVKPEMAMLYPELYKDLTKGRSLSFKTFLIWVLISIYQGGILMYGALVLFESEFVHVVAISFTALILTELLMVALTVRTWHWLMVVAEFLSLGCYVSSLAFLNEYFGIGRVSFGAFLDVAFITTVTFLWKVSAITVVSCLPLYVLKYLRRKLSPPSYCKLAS
Sequence of UniProt Q9P287 (Q9P287 whole entry, looked up): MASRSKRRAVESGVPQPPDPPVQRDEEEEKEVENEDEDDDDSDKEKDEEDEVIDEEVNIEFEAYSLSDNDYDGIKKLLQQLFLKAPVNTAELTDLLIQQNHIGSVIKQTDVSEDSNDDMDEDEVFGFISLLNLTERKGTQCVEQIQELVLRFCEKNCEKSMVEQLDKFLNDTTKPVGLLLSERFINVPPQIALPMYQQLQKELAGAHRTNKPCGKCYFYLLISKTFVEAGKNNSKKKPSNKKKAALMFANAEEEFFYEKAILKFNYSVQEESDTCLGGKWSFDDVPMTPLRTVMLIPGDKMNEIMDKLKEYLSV
Sequence of UniProt Q8N6D5 (Q8N6D5 whole entry, looked up): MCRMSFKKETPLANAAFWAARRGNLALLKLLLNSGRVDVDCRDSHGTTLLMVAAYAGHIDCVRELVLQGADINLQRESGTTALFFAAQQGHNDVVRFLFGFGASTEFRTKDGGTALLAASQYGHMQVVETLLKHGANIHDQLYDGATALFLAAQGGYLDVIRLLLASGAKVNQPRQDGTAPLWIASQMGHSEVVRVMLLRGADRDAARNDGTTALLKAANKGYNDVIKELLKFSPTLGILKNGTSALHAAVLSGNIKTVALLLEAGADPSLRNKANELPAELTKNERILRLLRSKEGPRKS
Sequence of UniProt P40616 (P40616 whole entry, looked up): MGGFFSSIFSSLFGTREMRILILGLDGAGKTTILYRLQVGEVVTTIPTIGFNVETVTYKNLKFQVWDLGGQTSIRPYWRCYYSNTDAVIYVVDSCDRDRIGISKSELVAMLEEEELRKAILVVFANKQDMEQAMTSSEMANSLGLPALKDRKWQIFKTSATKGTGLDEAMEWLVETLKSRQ
Sequence of UniProt Q8NHH9 (Q8NHH9 whole entry, looked up): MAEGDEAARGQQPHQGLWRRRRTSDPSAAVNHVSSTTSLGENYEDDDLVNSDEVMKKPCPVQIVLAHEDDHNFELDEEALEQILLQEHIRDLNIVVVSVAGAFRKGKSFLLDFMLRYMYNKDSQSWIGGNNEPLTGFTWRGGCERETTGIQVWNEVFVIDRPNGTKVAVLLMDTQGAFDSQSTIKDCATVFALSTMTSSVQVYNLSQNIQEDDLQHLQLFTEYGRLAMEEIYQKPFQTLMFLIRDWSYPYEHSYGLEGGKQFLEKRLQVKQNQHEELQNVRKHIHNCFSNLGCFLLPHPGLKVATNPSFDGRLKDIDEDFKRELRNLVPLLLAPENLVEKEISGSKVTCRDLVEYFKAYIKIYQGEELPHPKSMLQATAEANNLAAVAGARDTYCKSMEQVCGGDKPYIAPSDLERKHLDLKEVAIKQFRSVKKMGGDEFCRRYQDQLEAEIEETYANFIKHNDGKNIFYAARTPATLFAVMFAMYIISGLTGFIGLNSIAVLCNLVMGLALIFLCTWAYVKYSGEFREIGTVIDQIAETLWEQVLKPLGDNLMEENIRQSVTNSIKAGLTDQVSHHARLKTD
Sequence of UniProt Q6P6C2 (Q6P6C2 whole entry, looked up): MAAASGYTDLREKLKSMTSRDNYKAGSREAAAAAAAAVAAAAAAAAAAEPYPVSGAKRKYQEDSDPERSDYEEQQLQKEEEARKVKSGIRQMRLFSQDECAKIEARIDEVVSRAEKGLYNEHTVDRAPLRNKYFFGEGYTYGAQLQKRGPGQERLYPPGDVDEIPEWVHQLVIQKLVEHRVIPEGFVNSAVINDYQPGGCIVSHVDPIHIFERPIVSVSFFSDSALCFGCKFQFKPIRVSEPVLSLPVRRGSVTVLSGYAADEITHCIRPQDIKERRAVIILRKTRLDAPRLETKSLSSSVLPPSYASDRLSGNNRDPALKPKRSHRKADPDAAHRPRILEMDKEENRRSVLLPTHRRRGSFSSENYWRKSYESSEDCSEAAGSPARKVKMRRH
Sequence of UniProt Q9NX38 (Q9NX38 whole entry, looked up): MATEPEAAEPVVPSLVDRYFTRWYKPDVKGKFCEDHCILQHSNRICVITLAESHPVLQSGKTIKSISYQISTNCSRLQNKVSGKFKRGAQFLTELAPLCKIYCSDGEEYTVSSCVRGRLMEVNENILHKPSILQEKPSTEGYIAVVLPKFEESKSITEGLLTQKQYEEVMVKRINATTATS
Sequence of UniProt Q4L235 (Q4L235 whole entry, looked up): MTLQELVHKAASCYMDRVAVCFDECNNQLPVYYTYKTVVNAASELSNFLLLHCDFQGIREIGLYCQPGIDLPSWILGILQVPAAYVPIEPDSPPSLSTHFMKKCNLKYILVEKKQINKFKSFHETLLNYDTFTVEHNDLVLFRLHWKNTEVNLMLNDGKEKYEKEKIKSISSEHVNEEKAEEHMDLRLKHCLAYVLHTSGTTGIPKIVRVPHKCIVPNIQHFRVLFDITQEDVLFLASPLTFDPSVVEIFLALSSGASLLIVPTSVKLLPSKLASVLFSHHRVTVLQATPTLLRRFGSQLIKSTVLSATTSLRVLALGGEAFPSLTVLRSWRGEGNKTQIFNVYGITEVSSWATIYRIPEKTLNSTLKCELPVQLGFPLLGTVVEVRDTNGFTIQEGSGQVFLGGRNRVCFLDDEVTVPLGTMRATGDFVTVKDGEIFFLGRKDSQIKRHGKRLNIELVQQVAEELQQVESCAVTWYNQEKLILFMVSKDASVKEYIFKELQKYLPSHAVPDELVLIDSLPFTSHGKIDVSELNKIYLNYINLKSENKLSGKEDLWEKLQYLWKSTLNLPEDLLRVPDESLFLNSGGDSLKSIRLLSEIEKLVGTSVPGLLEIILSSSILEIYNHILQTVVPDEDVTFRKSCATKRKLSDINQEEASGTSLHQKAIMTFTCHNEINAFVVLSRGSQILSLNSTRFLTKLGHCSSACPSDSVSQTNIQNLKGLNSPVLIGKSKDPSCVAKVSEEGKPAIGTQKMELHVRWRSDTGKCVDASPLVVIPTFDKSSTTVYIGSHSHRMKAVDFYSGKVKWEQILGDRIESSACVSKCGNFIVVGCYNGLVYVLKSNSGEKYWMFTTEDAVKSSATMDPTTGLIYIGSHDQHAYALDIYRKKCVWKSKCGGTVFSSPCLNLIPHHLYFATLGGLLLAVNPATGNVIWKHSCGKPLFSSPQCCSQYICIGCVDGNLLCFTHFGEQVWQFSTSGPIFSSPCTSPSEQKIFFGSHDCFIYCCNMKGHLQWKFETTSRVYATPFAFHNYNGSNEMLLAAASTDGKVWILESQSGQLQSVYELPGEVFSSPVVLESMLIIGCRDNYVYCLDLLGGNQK

Target	log2 fold change (saracatinib)	log2 fold change (sotrastaurin)	log2 fold change (alvocidib)	log2 fold change (Tubastatin A)	log2 fold change [1]	log2 fold change (defactinib)	log2 fold change (rucaparib)	log2 fold change [2]	log2 fold change (encorafenib)	log2 fold change [3]	log2 fold change [4]	log2 fold change (filanesib)	log2 fold change (zotarolimus)	log2 fold change (idasanutlin)	log2 fold change (alisertib)	log2 fold change [5]	log2 fold change (gefitinib)	log2 fold change [6]	log2 fold change (lapatinib)	log2 fold change (pictilisib)
ATL2 (UniProt Q8NHH9)	-0.032	0.05	-0.05	0.047	0.005	0.008	0.019	0.035	0.005	0.008	-0.006	-0.03	0.026	-0.052	0.008	0.148	0.016	0.034	-0.039	0.003
ARL1 (UniProt P40616)	0.117	-0.049	-0.068	0.031	-0.017	0.03	-0.012	0.058	0.117	-0.178	-0.007	-0.155	0.03	-0.254 (active)	-0.124	-0.042	0.047	0.042	0.117	-0.135
ANKRD29 (UniProt Q8N6D5)	-0.089	-0.011	-0.016	0.27	-0.02	-0.04	-0.227	0.118	0	-0.038	0.339	-0.122	0.011	-0.077	-0.044	0.279	-0.066	-0.08	-0.126	0.177
ATOX1 (UniProt O00244)	-0.042	-0.054	-0.106	0.062	0.001	-0.117	-0.09	-0.046	0.047	-0.105	0.471 (active)	-0.122	0.113	-0.096	-0.062	-0.388	-0.036	-0.07	0.314	-0.015
AAMP (UniProt Q13685)	-0.002	0.006	-0.017	-0.049	0.022	-0.102	0.054	-0.014	-0.016	-0.009	-0.031	0.003	0.029	-0.052	-0.049	-0.027	0.026	0.033	0.024	-0.002
BRAP (UniProt Q7Z569)	-0.04	-0.198	-0.042	0.046	0.057	-0.087	0.076	-0.024	0.042	-0.064	0.062	0.02	0.01	0.028	-0.058	-0.108	0.053	-0.134	0.073	-0.055
ATP1B3 (UniProt P54709)	-0.019	0.084	-0.038	-0.014	0.004	-0.047	-0.033	0.016	-0.023	0.034	0.082	0.073	-0.034	0.014	-0.032	0.034	0.025	0.092	-0.051	-0.012
ALKBH5 (UniProt Q6P6C2)	-0.006	-0.044	0.092	0.118	-0.185	0.021	0.11	0.035	-0.048	0.003	0.124	0.001	-0.067	0.016	-0.12	0.044	0.023	-0.138	-0.008	0.094
ADD3 (UniProt Q9UEY8)	0.032	-0.087	-0.068	-0.02	-0.005	-0.018	-0.013	-0.039	-0.003	0.045	0.018	0.059	-0.074	0.02	-0.063	0.057	0.021	0.063	-0.006	0.075
AASDH (UniProt Q4L235)	0.011	-0.067	-0.035	0.16	-0.014	-0.091	–	-0.036	–	-0.004	-0.13	-0.01	-0.221	–	-0.141	0.041	-0.143	0.207	0.063	0.093
BCCIP isoform 2 (UniProt Q9P287)	-0.004	-0.044	0.031	-0.036	0.013	-0.019	0.087	-0.005	0.037	-0.024	-0.059	0.05	-0.002	-0.021	0.024	0.021	0	0.026	-0.007	-0.021
AP2M1 (UniProt C9JTK4)	-0.109	0.055	0.203	-0.045	–	-0.053	0.07	-0.019	-0.048	0.193	0.016	0.132	-0.203	0.224	-0.177	–	0.005	0.123	–	–
ABITRAM (UniProt Q9NX38)	0.035	-0.188	-0.107	-0.007	–	-0.164	-0.041	-0.243	0.025	-0.049	0.06	0.036	0.041	0.022	0.101	0.006	0.111	0.139	0.021	0.053
ATP9B (UniProt O43861)	0.13	-0.185	0.008	-0.055	-0.02	-0.025	0.081	-0.027	0.058	0.06	-0.019	0.192	-0.054	0.022	-0.039	0.023	0.101	0.178	0.019	0.012
BTBD6 (UniProt Q96KE9)	-0.031	0.021	-0.143	0.211	-0.141	-0.131	0.327	0.082	-0.101	-0.009	–	-0.019	0.062	0.053	-0.058	0.194	0.03	-0.186	-0.072	0.143
ALKBH4 (UniProt Q9NXW9)	-0.072	-0.106	-0.227	0.086	0.198	-0.056	0.07	0.03	0.074	0.071	-0.203	-0.036	0.06	-0.036	0.086	-0.058	–	0.014	-0.023	0.106
ABCA3 (UniProt Q99758)	0.009	0.121	0.047	-0.05	0.065	0.108	0.11	0.011	0.192	-0.039	-0.044	0.062	0.03	-0.021	–	0.147	–	–	-0.084	0.01
